Compound activity (PubChem)
Sampled rows, rich in hits. Any-hit rate of the full collection: about 6.1%.
ERG Ets-DNA blk = ERG Ets/DNA interaction inhibition. P11308. Potency, µM (titrated, usually from 76.9 µM), most hits filed as inhibitors. 370,000 tested, 0.028% active. fluorescence polarization, His-ERG Ets domain / labelled DNA. AID 624246; active means well fitted inhibition curve with a large enough effect in the polarisation, with a control signal flat; inconclusive means small, poorly fitted or top-dose-only effect, or effect the other way, or a change in a side signal; inactive means no such curve, though single readings can be large or run the other way; the % refers to the polarisation;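 further: polarization taken with two DNA probes labelled with fluorescein and Texas red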
Target sequence (P11308 whole entry, looked up, the tested form may be a part): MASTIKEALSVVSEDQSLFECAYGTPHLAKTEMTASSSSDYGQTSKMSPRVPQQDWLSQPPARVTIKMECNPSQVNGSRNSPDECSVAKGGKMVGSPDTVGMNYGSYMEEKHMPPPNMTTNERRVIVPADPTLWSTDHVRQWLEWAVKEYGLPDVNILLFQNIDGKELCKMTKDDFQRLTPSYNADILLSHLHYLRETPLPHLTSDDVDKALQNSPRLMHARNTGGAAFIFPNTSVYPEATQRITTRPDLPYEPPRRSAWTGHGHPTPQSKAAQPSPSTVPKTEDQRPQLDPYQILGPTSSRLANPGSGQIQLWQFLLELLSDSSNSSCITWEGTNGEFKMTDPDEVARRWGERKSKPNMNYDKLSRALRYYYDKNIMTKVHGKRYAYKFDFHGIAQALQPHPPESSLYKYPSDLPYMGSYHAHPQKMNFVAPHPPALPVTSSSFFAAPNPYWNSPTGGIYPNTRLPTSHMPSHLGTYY
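His-tagged ERG Ets domain (1 uM in the protein solution; 300mM KCl, 50mM Tris-HCl, 1mM EDTA, 1mM DTT, pH 7.5) received compound, then a probe mix of 5 nM fluorescein-DNA and 100nM Texas-615-DNA. Fluorescence polarization was read for both dyes.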
D3 ag = activates the human D3 dopamine receptor; AID 652048; 410,000 tested, 0.58% active; D3R DiscoveRx beta-arrestin cells, luminescence, 90 min; P35462; max activation, %; in the data active means max activation above about 30%
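Agonist-mode cell screen: cells plated at 1500/well and incubated overnight at 37 °C, then exposed to library compounds for 90 min at 37 °C. Detection reagent was added for 30–60 min at room temperature, and luminescence was read.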
D1 antagonist = human D1 dopamine receptor antagonism; P21728; HEK293 TREx D1 cells, calcium flux, dopamine EC80; active compounds read low; activity change, negative = inhibition, % at 10 µM; 360,000 tested, 3.2% active; in the data active means activity change below about -30%
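After overnight tetracycline induction at 30 C, force-coupled D1 HEK293 cells took up a no-wash calcium dye at room temperature. Compounds were added and monitored 180 s, and the response to EC80 dopamine was then recorded.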
D1 PAM = human D1 dopamine receptor positive modulation. AID 504651. HEK293 TREx D1 cells, calcium flux, dopamine EC20 potentiation. 360,000 tested, 0.036% active. potentiation, % at 10 µM; in the data active means potentiation above about 30%
D1 ag = agonists of human D1 dopamine receptor | activation, % at 2 µM | P21728 | HEK293 T-REx D1 cells, calcium flux, agonist mode | 360,000 tested, 1% active; in the data active means activation above about 30%
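Agonism was scored from calcium flux recorded over 180 s (1 read/s) after pintool compound addition, following a 10-cycle baseline. Cells were inducible force-coupled HEK293 TREx D1, plated overnight at 30 C and loaded with no-wash calcium dye.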
DRD3 antagonist = D3 dopamine receptor (human) antagonism. P35462. D3R cells, DiscoveRx beta-arrestin luminescence, antagonist mode; active compounds read low. max response, negative = inhibition, %. 360,000 tested, 2.5% active. AID 652054; in the data active means max response below about -50%; inconclusive means no clear call, values can overlap the other calls
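Cells plated overnight at 1500 cells/well, then exposed to library compounds with dopamine controls for 90 minutes at 37 degrees C. DiscoveRx reagent added for 30–60 minutes at room temperature; luminescence read, quantitative HTS format.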
Hits are given with their value; ! = repeats disagree.

`CCOc1ccc(CCNC(=O)c2cnc3sc(N4CCOCC4)nn3c2=O)cc1` gave ERG Ets-DNA blk inactive, D3 ag inactive, D1 antagonist inactive, D1 PAM inactive and D1 ag inactive.
`O=C(Nn1c(O)c(C=C2N=c3ccccc3=N2)sc1=S)c1ccc(Cl)cc1` gave ERG Ets-DNA blk inactive, D3 ag inactive, D1 antagonist inactive, D1 PAM inactive, D1 ag inactive and DRD3 antagonist inactive.
For CN(CC(=O)Nc1cc(S(=O)(=O)N2CCCC2)ccc1Cl)Cc1ccc2c(c1)OCO2 the results were ERG Ets-DNA blk inactive, D3 ag inactive, D1 antagonist -37, D1 PAM inactive, D1 ag inactive and DRD3 antagonist inactive.
Cc1cc(Br)ccc1OCC(=O)NC1CCCC1 was read as ERG Ets-DNA blk inactive, D3 ag inactive, D1 antagonist inactive, D1 PAM inactive, D1 ag inactive and DRD3 antagonist inactive.
For C(=C\c1ccccc1)/CN1CCN(C(c2ccnc3ccccc23)c2nnnn2C2CCCC2)CC1 (stereo unspecified) the results were D3 ag inactive and DRD3 antagonist inactive.
Screening Cc1nc(N2CCN(C(=O)c3cnccn3)CC2)c2c3c(sc2n1)CC(C(C)(C)C)CC3 (stereo unspecified) returned ERG Ets-DNA blk inactive, D3 ag inactive, D1 antagonist inactive, D1 PAM inactive, D1 ag inactive and DRD3 antagonist inactive.
For COc1cc(C(=O)Nc2cnc(NC(=O)C(C)C)cc2C)cc(OC)c1OC the results were ERG Ets-DNA blk inactive, D3 ag inactive, D1 antagonist -47, D1 PAM inactive, D1 ag inactive and DRD3 antagonist inactive.
CN(C)S(=O)(=O)N1CCN(S(=O)(=O)c2ccc3ccccc3c2)CC1 was read as D3 ag inactive, D1 antagonist inactive, D1 PAM inactive, D1 ag inactive and DRD3 antagonist inactive.
For CCN1CCN(c2ccc(NC(=O)CCc3c(C)nc4c(-c5ccccc5)c(C)nn4c3C)cc2)CC1 the results were ERG Ets-DNA blk inactive, D3 ag inactive, D1 antagonist -84, D1 PAM inactive, D1 ag inactive and DRD3 antagonist inactive.
`COc1ccccc1OCc1ccc(C(=O)NN)o1` gave ERG Ets-DNA blk inactive, D3 ag inactive, D1 antagonist inactive, D1 PAM inactive, D1 ag inactive and DRD3 antagonist inactive.
CCOc1ccc(OCCCCNC(C)(C)C)cc1 was read as ERG Ets-DNA blk inactive, D3 ag inactive, D1 antagonist -81, D1 PAM inactive, D1 ag inactive and DRD3 antagonist inactive.
Cn1c(=O)c(N)c2c3c(c(Br)ccc31)C(=O)c1ccccc1-2 was read as ERG Ets-DNA blk inconclusive, D3 ag inactive, D1 antagonist inactive, D1 PAM inactive, D1 ag 73 and DRD3 antagonist inactive.
Screening COc1cc2c(-c3ccc4cc[nH]c4c3)c(-c3ccsc3)oc(=O)c2cc1OC returned ERG Ets-DNA blk inactive, D3 ag 52, D1 PAM inactive, D1 ag inactive and DRD3 antagonist inactive.
`CCN1C(c2ccc(F)cc2)=CS/C1=C(\C#N)c1nnc2n1-c1ccccc1SC2` gave D3 ag inactive, D1 antagonist -35, D1 PAM inactive, D1 ag inactive and DRD3 antagonist inactive.
CC(=O)Nc1ccccc1 was read as ERG Ets-DNA blk inactive, D3 ag inactive and DRD3 antagonist inactive.
For O=C(NCc1ccccc1)c1ccc2c(c1)N(Cc1ccccc1)C(=O)c1ccccc1S2(=O)=O the results were ERG Ets-DNA blk inactive, D3 ag inactive, D1 antagonist inactive, D1 PAM inactive and D1 ag inactive.
For CCOc1c(Cl)cc(/C=C/C(=O)N(CC)CC(=O)Nc2ccc(NC(C)=O)cc2)cc1OC the results were D3 ag inactive, D1 antagonist inactive, D1 PAM inactive, D1 ag inactive and DRD3 antagonist -53.
CCOc1ccc(CCNc2ncnc3onc(-c4ccc(Cl)cc4)c23)cc1 was read as ERG Ets-DNA blk inactive, D3 ag inactive, D1 antagonist -48, D1 PAM inactive and D1 ag inactive.
`COc1ccc(NC(=O)CN(C)CC(=O)Nc2ccc3c(c2)CCC3)cc1` gave ERG Ets-DNA blk inactive, D3 ag inactive, D1 antagonist inactive, D1 PAM inactive, D1 ag inactive and DRD3 antagonist inactive.
Screening CC(Oc1ccccc1)C(=O)N=Nc1c(O)[nH]c2ccc(Br)cc12 (stereo unspecified) returned ERG Ets-DNA blk inactive, D3 ag inactive, D1 antagonist -36, D1 PAM inactive, D1 ag inactive and DRD3 antagonist inactive.
For CCc1cccc(NC(=O)NC2CCCCC2)c1 the results were ERG Ets-DNA blk inactive, D3 ag inactive, D1 antagonist inactive, D1 PAM inactive, D1 ag inactive and DRD3 antagonist inactive.
Screening CCOc1ccc(N=C2NC(=O)S/C2=C\c2ccc(N(C)C)cc2)cc1 returned ERG Ets-DNA blk inactive, D3 ag inactive, D1 antagonist inactive, D1 PAM inactive, D1 ag 81 and DRD3 antagonist -69.
Screening Cc1cccc(NC(=O)COC(=O)c2ccccc2-c2nc3ccccc3s2)c1C returned ERG Ets-DNA blk inactive, D3 ag inactive, D1 antagonist inactive, D1 PAM inactive, D1 ag inactive and DRD3 antagonist inactive.
For Cc1nn(-c2ccc3nnc(Br)n3n2)c(C)c1Br the results were D1 antagonist inactive, D1 PAM inactive and D1 ag inactive.
CCc1ccc(NC(=O)N2CCOc3ccc(Cl)cc32)cc1 was read as ERG Ets-DNA blk inactive, D3 ag inactive, D1 antagonist inactive, D1 PAM inactive and D1 ag inactive.
Screening Cc1nn(-c2ccccc2)c(C)c1/C=C/C(=O)OCC(=O)N(C)C1CCS(=O)(=O)C1 (stereo unspecified) returned ERG Ets-DNA blk inactive, D3 ag inactive, D1 antagonist -84, D1 PAM inactive, D1 ag inactive and DRD3 antagonist inactive.
